In the antibiotic and cytotoxicity screens of Wong et al. (2023):
Among all 39,000 compounds or so, about 3,300 (8.5%) were called active. The sample as a whole holds a higher share of actives than the screen did.

What follows are molecules tested on HepG2 (assay: cytotoxicity call (relative viability < 0.9)). Conditions: 10 µM.
With `O=C(N[C@@H]1C=C[C@H](CC(=O)N2CCOCC2)O[C@@H]1CO)c1ccccn1` the cytotoxicity call was “inactive”. For `C[C@H](CO)N1C[C@H](C)[C@H](CN(C)C(=O)Nc2ccc(F)cc2)OCCCC[C@H](C)Oc2ccc(NC(=O)C3CCCCC3)cc2C1=O`, the cytotoxicity call was “inactive”. In the case of `COC(=O)[C@H]1CCCNC1=O`, the cytotoxicity call is reported as “inactive”. With `CNC[C@@H]1Oc2c(NS(=O)(=O)c3cn(C)cn3)cccc2C(=O)N([C@H](C)CO)C[C@@H]1C` the cytotoxicity call was “inactive”. With `COC(=O)CCCCCCC(=O)N/N=C/[C@H](O)[C@@H](O)[C@H](O[C@@H]1O[C@H](CO)[C@H](O)[C@H](O)[C@H]1O)[C@H](O)CO` the cytotoxicity call was “inactive”. `C[C@H](CO)N1C[C@H](C)[C@H](CN(C)Cc2ccc(Cl)c(Cl)c2)Oc2ccc(NC(=O)C3CCCCC3)cc2CC1=O` was tested, and the cytotoxicity call was “inactive”. `C=CCN1C(=O)[C@@]2(O[C@@H](CCn3cc([C@H](O)c4ccccc4)nn3)[C@H]([Si](C)(C)c3ccc(OC)cc3)[C@H]2C)c2cc(N3C(=O)c4cccc5cccc3c45)ccc21` was tested, and the cytotoxicity call was “inactive”. In the case of `C[C@@H]1CN([C@@H](C)CO)C(=O)c2cc(NS(=O)(=O)c3ccc(Cl)cc3)ccc2O[C@@H](C)CCCCO[C@H]1CN(C)C(=O)Cc1ccccc1`, the cytotoxicity call is reported as “inactive”. For `C[C@@H]1CCCCO[C@@H](CN(C)Cc2ccc(C(F)(F)F)cc2)[C@H](C)CN([C@@H](C)CO)C(=O)c2cc(NS(=O)(=O)c3ccc(Cl)cc3)ccc2O1`, the cytotoxicity call was “active”. For `C[C@H](CO)N1C[C@H](C)[C@H](CN(C)Cc2ccc(C(F)(F)F)cc2)Oc2c(NC(=O)C3CCCCC3)cccc2C1=O`, the cytotoxicity call was “inactive”. In the case of `Cc1ccc(S(=O)(=O)N(C)C[C@H]2Oc3ccc(NC(=O)CCCN(C)C)cc3C(=O)N([C@H](C)CO)C[C@H]2C)cc1`, the cytotoxicity call is reported as “inactive”. With `C[C@H](CO)N1C[C@H](C)[C@H](CN(C)C(=O)Nc2ccc3c(c2)OCO3)Oc2ccc(NC(=O)Nc3cccc4ccccc34)cc2C1=O` the cytotoxicity call was “inactive”. `COc1ccc(NC(=O)Nc2ccc3c(c2)C(=O)N([C@H](C)CO)C[C@H](C)[C@H](CN(C)S(=O)(=O)c2c(C)noc2C)OCCCC[C@H](C)O3)cc1` was tested, and the cytotoxicity call was “inactive”. `C[C@H](CO)N1C[C@H](C)[C@@H](CN(C)Cc2ccc(Cl)c(Cl)c2)Oc2c(NC(=O)CCCCCC(=O)Nc3ccccc3N)cccc2C1=O` was tested, and the cytotoxicity call was “inactive”. For `O=C(CN1CCOCC1)NCC[C@H]1CC[C@@H](NS(=O)(=O)c2ccc(Cl)cc2)[C@@H](CO)O1`, the cytotoxicity call was “inactive”. `C[C@H](CO)N1C[C@H](C)[C@@H](CN(C)S(=O)(=O)c2ccc(Cl)cc2)Oc2c(NC(=O)Nc3cccc4ccccc34)cccc2C1=O` was tested, and the cytotoxicity call was “active”. `Cc1noc(C)c1S(=O)(=O)Nc1ccc2c(c1)CC(=O)N([C@@H](C)CO)C[C@H](C)[C@H](CN(C)S(=O)(=O)c1ccc(Cl)cc1)O2` was tested, and the cytotoxicity call was “inactive”. `Cc1ccc(S(=O)(=O)Nc2ccc3c(c2)C(=O)N([C@@H](C)CO)C[C@@H](C)[C@@H](CN(C)S(=O)(=O)c2ccc(Cl)cc2)OCCCC[C@H](C)O3)cc1` was tested, and the cytotoxicity call was “inactive”. For `C[C@H](CO)N1C[C@H](C)[C@H](CN(C)Cc2ccc(Cl)c(Cl)c2)Oc2ccc(NC(=O)Cc3cn(C)c4ccccc34)cc2C1=O`, the cytotoxicity call was “inactive”. In the case of `C[C@@H]1CN([C@@H](C)CO)C(=O)Cc2cc(NC(=O)Nc3cccc4ccccc34)ccc2O[C@H]1CN(C)C(=O)Nc1ccccc1`, the cytotoxicity call is reported as “inactive”. `C[C@@H]1CCCCO[C@H](CN(C)CC2CCCCC2)[C@H](C)CN([C@@H](C)CO)C(=O)c2cc(NC(=O)Nc3cccc4ccccc34)ccc2O1` was tested, and the cytotoxicity call was “active”. For `C[C@H]1CN([C@@H](C)CO)C(=O)Cc2cc(NC(=O)Nc3cccc4ccccc34)ccc2O[C@H]1CN(C)S(=O)(=O)c1ccc(Cl)cc1`, the cytotoxicity call was “active”. In the case of `Cc1noc(C)c1NC(=O)N(C)C[C@@H]1OCCCC[C@@H](C)Oc2ccc(NC(=O)NC3CCCCC3)cc2C(=O)N([C@H](C)CO)C[C@H]1C`, the cytotoxicity call is reported as “inactive”. For `C[C@H](CO)N1C[C@H](C)[C@H](CN(C)S(=O)(=O)c2ccccc2)Oc2c(NS(=O)(=O)c3cccs3)cccc2C1=O`, the cytotoxicity call was “inactive”. In the case of `O=C1O[C@@H](c2ccccc2)[C@@H](c2ccccc2)N2[C@@H](c3ccc(O)cc3)[C@]3(C(=O)Nc4ccc(C#CC5=CCCCC5)cc43)[C@@H](C(=O)O)[C@H]12`, the cytotoxicity call is reported as “inactive”. For `C[C@@H]1CCCCO[C@H](CN(C)C(=O)Nc2cccc3ccccc23)[C@H](C)CN([C@@H](C)CO)C(=O)c2cc(NC(=O)NC3CCCCC3)ccc2O1`, the cytotoxicity call was “active”. For `Cc1ccc(S(=O)(=O)Nc2ccc3c(c2)C(=O)N([C@@H](C)CO)C[C@H](C)[C@H](CN(C)C(=O)CCC(F)(F)F)OCCCC[C@@H](C)O3)cc1`, the cytotoxicity call was “inactive”. In the case of `C[C@H](CO)N1C[C@H](C)[C@@H](CN(C)C(=O)NC2CCCCC2)Oc2ccc(NC(=O)Cn3cnnn3)cc2C1=O`, the cytotoxicity call is reported as “inactive”. In the case of `C[C@@H]1CCCCO[C@@H](CN(C)Cc2ccc(Cl)c(Cl)c2)[C@@H](C)CN([C@H](C)CO)C(=O)c2cc(NC(=O)Nc3ccc4c(c3)OCO4)ccc2O1`, the cytotoxicity call is reported as “inactive”. With `Cc1noc(C)c1NC(=O)N(C)C[C@@H]1Oc2cc(Br)ccc2S(=O)(=O)N([C@H](C)CO)C[C@@H]1C` the cytotoxicity call was “inactive”. With `COc1ccc(NC(=O)N(C)C[C@@H]2Oc3ccc(NS(=O)(=O)c4c(C)noc4C)cc3C(=O)N([C@H](C)CO)C[C@@H]2C)cc1` the cytotoxicity call was “inactive”. In the case of `c1cc([C@@H]2CNCCN2)[nH]n1`, the cytotoxicity call is reported as “inactive”. `COCC(=O)Nc1ccc2c(c1)C(=O)N(C)[C@H]1CC[C@H](CC(=O)N3CCc4ccccc4C3)O[C@H]1CO2` was tested, and the cytotoxicity call was “active”. For `Cn1cnc2c1c(=O)[nH]c(=O)n2C`, the cytotoxicity call was “inactive”. `C[C@H]1CN([C@@H](C)CO)C(=O)Cc2cc(NS(=O)(=O)c3ccc(Cl)cc3)ccc2O[C@@H]1CN(C)Cc1ccc(-c2ccccc2)cc1` was tested, and the cytotoxicity call was “inactive”. For `C[C@@H]1CCCCO[C@H](CN(C)C(=O)Cc2ccccc2)[C@H](C)CN([C@@H](C)CO)C(=O)c2cc(NC(=O)c3ccccc3)ccc2O1`, the cytotoxicity call was “inactive”. With `COc1ccc(cc1)CN1CC[C@]2(CC1)CN([C@H](CO)c1[nH]c3cc(ccc3c12)OC)C(=O)Nc1ccc(cc1)F` the cytotoxicity call was “active”. With `C[C@@H]1CN([C@H](C)CO)C(=O)c2c(c3ccccc3n2C)-c2ccccc2CO[C@H]1CN(C)Cc1ccc(C(F)(F)F)cc1` the cytotoxicity call was “active”. With `O=C1O[C@@H](c2ccccc2)[C@@H](c2ccccc2)N2[C@@H](c3ccc(OCCO)cc3)[C@]3(C(=O)Nc4ccc(C#CC5=CCCCC5)cc43)[C@@H](C(=O)N3CCCCCCC3)[C@H]12` the cytotoxicity call was “active”. In the case of `C[C@@H]1CN([C@H](C)CO)C(=O)c2cc(NC(=O)Cc3ccccc3)ccc2O[C@@H](C)CCCCO[C@@H]1CN(C)C(=O)CCC(F)(F)F`, the cytotoxicity call is reported as “inactive”. `C[C@H]1CCCCO[C@@H](CN(C)C(=O)Nc2cccc3ccccc23)[C@@H](C)CN([C@@H](C)CO)C(=O)c2cc(NS(=O)(=O)c3ccc(Cl)cc3)ccc2O1` was tested, and the cytotoxicity call was “inactive”. In the case of `C[C@@H]1CCCCO[C@@H](CN(C)C(=O)NC2CCCCC2)[C@@H](C)CN([C@@H](C)CO)C(=O)c2cc(NS(=O)(=O)c3ccc(F)cc3)ccc2O1`, the cytotoxicity call is reported as “inactive”. For `CC(C)CC#Cc1cnc2c(c1)C(=O)N([C@@H](C)CO)C[C@@H](C)[C@@H](CN(C)S(=O)(=O)c1cccs1)O2`, the cytotoxicity call was “inactive”. `C[C@@H]1CN([C@H](C)CO)C(=O)Cc2cc(NC(=O)Nc3ccc(C(F)(F)F)cc3)ccc2O[C@@H]1CN(C)CC1CCCCC1` was tested, and the cytotoxicity call was “active”.
